Consider 8 molecules from PubChem BioAssay (NCI).

About 83,000 compounds went through this panel and 20% of them were active in at least one assay; those are over-represented in the sample as a whole.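 Activity criterion: percent growth below 10, measured after cells in 96-well plates were exposed to a single compound concentration for 48 hours.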 Unmarked numbers belong to inactive results. Active and inactive are the calls of the source.

Assay in all cases: NCI-60 one-dose screen, 48 h (100 = growth as untreated, 0 = no growth, -100 = all killed)
Holding throughout (settings): 10 µM unless noted

Assay [1] deals with HCT-15 colon.
For assay [2], the system named is HT29 colon.
The test system of assay [3] is SNB-75 CNS.
Assay [4] deals with SNB-19 CNS.
Assay [5] concerns U251 CNS.
The subject of assay [6] is PC-3 prostate.
In assay [7] the test system is SK-MEL-5 melanoma.
The subject of assay [8] is UACC-62 melanoma.
The subject of assay [9] is LOX IMVI melanoma.
The test system of assay [10] is SK-MEL-28 melanoma.
In assay [11] the test system is SK-MEL-2 melanoma.
Assay [12] has as its system EKVX NSCLC.
In assay [13] the test system is SN12C renal.
The subject of assay [14] is UO-31 renal.
Assay [15] relates to TK-10 renal.
The test system of assay [16] is ACHN renal.
Assay [17] has as its system CAKI-1 renal.
Assay [18] relates to CCRF-CEM leukemia.
Assay [19] deals with MOLT-4 leukemia.
The test system of assay [20] is A498 renal.

Regarding `O=C1[C@H]2Cc3c([nH]c4ccccc34)[C@H](c3ccc(Br)cc3)N2C(=O)CN1C1CCN(CC2CCCCC2)CC1`, the growth is 38.8% in [1]; 11% in assay [2]; 52.6% in assay [3]; 83.3% in assay [4]; 55.9% in assay [5]; 60.2% in [6]. Moreover, the growth in assay [7] is 69.6%; in assay [8], 96.7%; in assay [9], -69.2% (active); in assay [10], 97.6%; in [11] it was 109%; in assay [12], 83.8%. Besides, the growth in assay [13] is 73.7%; in assay [14], 45.3%; in [15], 121%; in assay [16], 80.4%; in assay [17], 52.8%; in assay [18], 49.1%. For the same molecule, the growth in [19] was 38.5%.

For the molecule `N#Cc1c(-c2cccs2)c(C#N)c(=O)n(Cc2nc3ccccc3[nH]2)c1N`, the growth was 98.2% in [1]; -93% (active) in [2]; 78.7% in assay [3]; 101% in [4]; 94.2% in assay [5]; 97.4% in assay [6]. The growth was 95.1% in assay [7]; 90.5% in [8]; 100% in assay [9]; 110% in [10]; 92.6% in assay [11]; 90.9% in assay [12]. The growth was 91.8% in assay [13]; 60% in [14]; 152% in [15]; 96.8% in [16]; 80.7% in assay [17]; 101% in [18]. Moreover, the growth in [19] is 102%.

As for `CCN(CC)S(=O)(=O)c1ccc(-c2nc(C(Cl)Cl)nc3cc(C)nn23)cc1`, the growth in assay [1] was 1.86% (active); in assay [2] it was 5.07% (active); in [3] it was 46.7%; in assay [4], 46.2%; in assay [5], 8.28% (active); in assay [6], 31.1%. In addition, the growth is 78.3% in [7]; 49.9% in assay [8]; 35.6% in assay [9]; 23.3% in [10]; 89.4% in [11]; 25.8% in assay [12]. In addition, the growth was 58.6% in [13]; 46.4% in assay [14]; 79.4% in assay [15]; 8.7% (active) in [16]; 29.6% in assay [17]; 48.9% in [18]. For the same molecule, the growth in assay [19] was 36.1%.

For the molecule `Nc1nc(=O)n([C@H]2C[C@H](O)[C@@H](CO)O2)cc1C=O`, the growth in [1] is 107%; in assay [2] it was 101%; in assay [3], 122%; in assay [4], 106%; in [5], 106%; in [6], 45%. Besides, the growth in assay [7] is 101%; in assay [8], 106%; in assay [9], 106%; in assay [10] it was 108%; in assay [11], 109%; in assay [12] it was 112%. In addition, the growth is -19.5% (active) in assay [13]; 101% in assay [14]; 108% in assay [15]; 107% in assay [16]; 82.1% in [17]; 57.7% in assay [18]. Further, the growth in assay [19] was 92%.

For the molecule `CCOC(=O)Nc1ccc2c(ccn2C(=O)c2cccc(F)c2)c1`, the growth in assay [1] was 29%; in assay [2] it was 1.15% (active); in [3], 13.2%; in assay [4] it was 27.8%; in assay [5], 25.7%; in assay [6], 42%. Also, the growth was 27.7% in assay [7]; 32.3% in assay [8]; 49.4% in [9]; 61.5% in assay [10]; 32% in assay [11]; 44.1% in [12]. Also, the growth in assay [13] is 48.7%; in assay [14] it was 49.9%; in assay [15], 59.9%; in [16] it was 53.4%; in assay [17], 45.1%; in assay [18] it was 16.7%. For the same molecule, in assay [19], the growth is 30.2%.

Take `Cn1cc(-c2nn3cc(-c4ccncc4)nc3s2)c2cc(F)ccc21`: the growth was 38.7% in assay [1]; 68.8% in assay [2]; 65% in [3]; 90.1% in assay [4]; 98.3% in [5]; 68.3% in assay [6]. Besides, the growth is 87.6% in [7]; 75.9% in [8]; 10.5% in assay [9]; 105% in [10]; 99.8% in assay [11]; 72.9% in [12]. Besides, the growth in assay [13] was 88.6%; in assay [14] it was 55.1%; in assay [16], 84%; in assay [17] it was 63.4%; in assay [20], 96.3%; in assay [18] it was 16%. Further, the growth in assay [19] was 37.3%.

For `O=[N+]([O-])c1ccc(NC(=S)NNC(=S)Nc2ccc(F)cc2)cc1`, the growth in [1] was 61.7%; in assay [2], 98%; in assay [3], 103%; in assay [4], 94.4%; in assay [5], 90.5%; in [6], 76.5%. For the same molecule, the growth is 89.9% in assay [7]; 58.8% in assay [8]; 72.3% in [9]; 98.4% in [10]; 105% in [11]; 94.8% in [12]. Moreover, the growth was 90.7% in assay [13]; 70.2% in assay [14]; 103% in assay [15]; 78.9% in assay [16]; 68.7% in assay [17]; 103% in [18]. Also, the growth in [19] was 80.8%.

Consider `Cc1cc(=O)[nH]c(O)c1C#N`, for which the growth in assay [1] is 103%; in assay [2], 110%; in [3], 87%; in assay [4] it was 101%; in [5] it was 100%; in assay [6], 97.1%. Besides, the growth is 102% in assay [7]; 91.7% in assay [8]; 95.1% in assay [9]; 108% in assay [10]; 116% in assay [11]; 94.3% in assay [12]. For the same molecule, the growth in assay [13] was 102%; in [14], 84.3%; in [15] it was 107%; in assay [16], 99.5%; in [17], 90.6%; in [18], 99.6%. Moreover, the growth in [19] is 100%.
